An excerpt weighted towards active compounds, which were near 8.5% of everything screened.
FBPA coupling cs: qHTS Assay for Inhibitors of Fructose-1,6-bisphosphate Aldolase from Giardia Lamblia: Coupling assay counterscreen. coupling enzyme system counterscreen, AmpLite Red fluorescence. activity change, negative = inhibition, % at 58.2 µM, hits read low. 290,000 compounds, 0.67% hits. AID 2472, 2010; in the data active means activity change below about -30%
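Final compound at 57.5 uM, incubated 10 min at RT with coupling enzyme reagent (glyceraldehyde-3-phosphate), then 20 min with substrate and AmpLite Red detection. Fluorescence read at 525/598 nm; tests interference with the coupling assay, not aldolase inhibition.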
GoLoco inh red: qHTS Assay for Inhibitors of RGS12 GoLoco Motif Activity (Red Fluorophore); Gai1:RGS12 GoLoco peptide FP, rhodamine, 10 min; Potency, µM (series often up to 61.6 µM), actives largely listed as inhibitors; 230,000 compounds, 0.44% hits; active means well fitted inhibition curve with a large enough effect, not every such curve was filed as active; inactive means no such curve, though single readings can be large or run the other way; further: nearly all actives have a fitted effect of over 30% in size
Target sequence (P63096 whole entry, looked up): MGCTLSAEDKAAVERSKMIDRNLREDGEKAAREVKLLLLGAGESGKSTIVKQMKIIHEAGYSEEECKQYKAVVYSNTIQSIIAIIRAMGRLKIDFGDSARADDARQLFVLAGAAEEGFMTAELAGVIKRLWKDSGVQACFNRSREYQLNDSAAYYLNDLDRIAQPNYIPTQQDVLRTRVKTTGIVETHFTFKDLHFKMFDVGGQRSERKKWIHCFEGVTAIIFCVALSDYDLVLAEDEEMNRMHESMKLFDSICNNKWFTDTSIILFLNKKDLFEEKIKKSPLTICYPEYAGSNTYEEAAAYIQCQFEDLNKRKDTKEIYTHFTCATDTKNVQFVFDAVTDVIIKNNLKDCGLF
Sfp PPTase inh: qHTS Assay for Inhibitors of Bacillus subtilis Sfp phosphopantetheinyl transferase (PPTase); Biochemical Sfp PPTase activity, qHTS; 4'-phosphopantetheinyl transferase ffp (Bacillus subtilis), Q9F4F7; Potency, µM, hits mostly inhibitors; 310,000 compounds, 3.5% hits; AID 1490, 2009;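 further: the enzyme is Sfp with the accession as filed and its product quenches rhodamine fluorescence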
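Sfp 15 nM + cpd, 15 min RT; start w/ rhodamine-CoA 5 uM, BHQ-2-YbbR 12.5 uM (final); 50 mM Hepes pH 7.6, 10 mM MgCl2, 0.01% NP-40, 0.01% BSA; read 525/598 nm at 0 and 30 min.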
ALDH1A1 block: qHTS Assay for Inhibitors of Aldehyde Dehydrogenase 1 (ALDH1A1) | Aldehyde dehydrogenase 1A1 (Homo sapiens), P00352 | Purified ALDH1A1, NADH fluorescence, propionaldehyde substrate | Potency, µM (series often up to 75.3 µM), most hits filed as inhibitors | 220,000 compounds, 7.3% hits | AID 1030, 2008; active means well fitted inhibition curve with a large enough effect, not every such curve was filed as active; inconclusive means small, poorly fitted or top-dose-only effect, or another doubt; inactive means no such curve, though single readings can be large or run the other way
NPSR antagonist: qHTS Assay for Antagonists of the Neuropeptide S Receptor: cAMP Signal Transduction | Q6W5P4 | CHO-NPSR cells, cAMP TR-FRET, antagonist mode | Potency, µM (doses to about 38.3 µM), actives largely listed as inhibitors | 220,000 compounds, 1% hits; further: nearly all actives have a fitted effect of over 50% in size
JMJD2E inh: qHTS Assay for Inhibitors of Human Jumonji Domain Containing 2E (JMJD2E); JMJD2E catalytic domain, FDH-coupled NADH fluorescence (FDH is formaldehyde dehydrogenase); 230,000 compounds, 1.6% hits; Potency, µM (highest dose often 57.1 µM), hits mostly inhibitors; Lysine-specific demethylase 4E (Homo sapiens), B2RXH2; active means well fitted inhibition curve with a large enough effect, not every such curve was filed as active; inconclusive means small, poorly fitted or top-dose-only effect, or another doubt; inactive means no such curve, though single readings can be large or run the other way; further: nearly all actives have a fitted effect of over 50% in size
Target sequence (B2RXH2 1-337 limits assumed): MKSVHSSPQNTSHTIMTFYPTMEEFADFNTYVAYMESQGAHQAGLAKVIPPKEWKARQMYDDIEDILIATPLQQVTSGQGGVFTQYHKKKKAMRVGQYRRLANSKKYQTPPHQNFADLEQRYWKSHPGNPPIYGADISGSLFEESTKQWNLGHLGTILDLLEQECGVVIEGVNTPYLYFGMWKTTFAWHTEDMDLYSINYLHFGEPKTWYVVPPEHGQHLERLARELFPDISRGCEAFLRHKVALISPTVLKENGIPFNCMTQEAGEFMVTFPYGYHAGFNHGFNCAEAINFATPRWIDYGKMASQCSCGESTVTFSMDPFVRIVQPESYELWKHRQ
Numbers stand for hits; [ ] = dose if it differs, or a comment. Unless noted, the call rests on the fitted dose curve; in most records, active means well fitted curve in the direction sought with a large enough effect; inconclusive means small, poorly fitted or top-dose-only effect, or another doubt; inactive means no such curve, though single readings can be large; an effect the other way counts as inactive or inconclusive.

COc1cc(S(=O)(=O)Nc2ccccc2)ccc1N=Cc1c(C)[nH]n(-c2ccc(C)cc2)c1=O was read as FBPA coupling cs inactive, GoLoco inh red inactive, Sfp PPTase inh inactive, ALDH1A1 block inactive, NPSR antagonist inactive and JMJD2E inh inactive.
For Cc1cc(NC(=O)c2ccccc2)sc1C the results were FBPA coupling cs inactive, GoLoco inh red inactive, Sfp PPTase inh 50.1µM, ALDH1A1 block inactive, NPSR antagonist inactive and JMJD2E inh inactive.
`COc1ccc2c(c1OC)C(=O)N1N=C(c3ccc(Cl)cc3)CC21` (stereo not given) gave FBPA coupling cs inactive, GoLoco inh red inactive, Sfp PPTase inh inactive, ALDH1A1 block 11.2µM, NPSR antagonist inactive and JMJD2E inh inactive.
`NNc1ncnc2c1cnn2-c1ccccc1` gave FBPA coupling cs inactive, GoLoco inh red inactive, Sfp PPTase inh inconclusive, ALDH1A1 block 17.8µM, NPSR antagonist inactive and JMJD2E inh inconclusive.
`COC(=O)N1[C@H](C)C=C[C@]1(Cc1ccccc1)C(=O)NCc1ccc(N(C)C)cc1` gave FBPA coupling cs inactive, GoLoco inh red inactive, Sfp PPTase inh inactive, ALDH1A1 block 8.9µM and JMJD2E inh 18µM.
Screening CCn1cc(Cl)c(C(=O)NNC(=O)CCn2ccc([N+](=O)[O-])n2)n1 returned Sfp PPTase inh inactive.
`Cc1nc(=O)c(-c2ccccc2)c(C)n1-c1cccc(/C=C/C(=O)O)c1` gave FBPA coupling cs inactive and Sfp PPTase inh inactive.
For CCOc1ccccc1C(=O)Nc1cc(C)ccc1NC(=O)c1ccco1 the results were Sfp PPTase inh inactive.
For COC(=O)c1ccccc1NC(=S)NC(=O)c1cccc2ccccc12 the results were GoLoco inh red inactive, Sfp PPTase inh inactive, ALDH1A1 block 10µM, NPSR antagonist inactive and JMJD2E inh inconclusive.
For CN(C)S(=O)(=O)c1cccc(NC(=O)COC(=O)c2cc(=O)c3ccccc3o2)c1 the results were FBPA coupling cs inactive, GoLoco inh red inactive, Sfp PPTase inh inactive, ALDH1A1 block inactive, NPSR antagonist inactive and JMJD2E inh inactive.
`Cc1ccc(C#N)c(SCc2ccccc2[N+](=O)[O-])n1` gave FBPA coupling cs inactive, GoLoco inh red inactive, Sfp PPTase inh inactive, ALDH1A1 block inconclusive, NPSR antagonist inactive and JMJD2E inh inactive.
`CCOc1ccc(-c2c(C(=O)N/N=C/C3CCCCC3)nnn2-c2nonc2N)cc1` gave FBPA coupling cs inactive and Sfp PPTase inh inactive.
NC(=S)NNC(=O)Nc1cccc(Cl)c1 was read as FBPA coupling cs inactive, GoLoco inh red inactive, Sfp PPTase inh inactive, ALDH1A1 block inactive, NPSR antagonist inactive and JMJD2E inh inactive.
`O=CN1CCN(c2c([N+](=O)[O-])c(=O)oc3ccccc23)CC1` gave FBPA coupling cs inactive and Sfp PPTase inh inactive.
C=CCn1c(C)cc(C(=O)COC(=O)c2ccc3c(c2)NC(=O)CS3)c1C was read as FBPA coupling cs inactive, GoLoco inh red inactive, Sfp PPTase inh 56µM, ALDH1A1 block inconclusive, NPSR antagonist inactive and JMJD2E inh inactive.
Screening O=C(Cc1coc2cc3c(cc12)CCC3)OCc1cc(=O)n2c(n1)sc1ccccc12 returned FBPA coupling cs inactive, GoLoco inh red inactive, Sfp PPTase inh 40µM, ALDH1A1 block inconclusive, NPSR antagonist inactive and JMJD2E inh inconclusive.
Screening CCCCn1c(O)c(/C=C/C=C/C=Nc2ccccc2)sc1=S returned FBPA coupling cs inactive, GoLoco inh red inactive, Sfp PPTase inh inactive, ALDH1A1 block 18µM, NPSR antagonist inactive and JMJD2E inh inactive.
Screening CCOC(=O)c1c2ccc(OCC(=O)N/N=C/c3ccc(Cl)cc3)cc2n2ccccc12 returned FBPA coupling cs inactive, GoLoco inh red inactive, Sfp PPTase inh inactive, ALDH1A1 block inactive, NPSR antagonist inactive and JMJD2E inh inactive.
Cc1cc(C(=O)Nc2sc3c(c2C#N)CCC3)no1 was read as FBPA coupling cs inactive, GoLoco inh red inactive, Sfp PPTase inh inactive, ALDH1A1 block inconclusive, NPSR antagonist inactive and JMJD2E inh inactive.
`CCCCCC(=O)N(O)C1CC(=O)N(c2ccccc2)C1=O` (stereo not given) gave FBPA coupling cs inactive, GoLoco inh red inactive, Sfp PPTase inh 12.6µM, ALDH1A1 block 0.794µM, NPSR antagonist inactive and JMJD2E inh inactive.
For CCCCC(=O)Nc1nc(C)c(-c2csc(Nc3cc(Cl)ccc3OC)n2)s1 the results were FBPA coupling cs inactive, GoLoco inh red inactive, Sfp PPTase inh inconclusive, ALDH1A1 block 10µM, NPSR antagonist inactive and JMJD2E inh inconclusive.
Screening CC(=O)C1=C(c2ccccc2)OC(N)=C(C#N)C1c1ccccc1C (stereo not given) returned FBPA coupling cs inactive, GoLoco inh red inactive, Sfp PPTase inh inactive, ALDH1A1 block inconclusive, NPSR antagonist inconclusive and JMJD2E inh inactive.
`CCOc1ccc(S(=O)(=O)NCCC(=O)OCC(=O)Nc2cc(C)on2)cc1` gave FBPA coupling cs inactive, GoLoco inh red inactive, Sfp PPTase inh inactive, NPSR antagonist inactive and JMJD2E inh inactive.
`O=C(O)C(Cc1c[nH]c2ccccc12)NS(=O)(=O)c1cccc2nsnc12` (stereo not given) gave FBPA coupling cs inactive, GoLoco inh red inactive, Sfp PPTase inh 56.2µM, ALDH1A1 block inactive, NPSR antagonist inactive and JMJD2E inh inactive.
Screening CCCCN1C(=O)CC(Sc2ccccc2C(=O)O)C1=O (stereo not given) returned FBPA coupling cs inactive, GoLoco inh red inactive, Sfp PPTase inh inactive, ALDH1A1 block inconclusive, NPSR antagonist inactive and JMJD2E inh inactive.
Cc1ccc(-c2nc3ccccc3s2)cc1NC(=S)NC(=O)c1ccccc1 was read as GoLoco inh red inactive, Sfp PPTase inh inactive, ALDH1A1 block 10µM, NPSR antagonist inactive and JMJD2E inh inactive.
CCN1CCN(CCOc2ccc(Cl)cc2)CC1 was read as FBPA coupling cs inactive, GoLoco inh red inactive, Sfp PPTase inh 14µM, ALDH1A1 block inconclusive, NPSR antagonist inactive and JMJD2E inh inactive.
CC(Oc1ccc(Cl)cc1)C(=O)N(C)CC(=O)Nc1ccc(N2CCOCC2)cc1 (stereo not given) was read as Sfp PPTase inh inactive.
CC(C)NC(=O)N1CCC2(CC1)CCN(C(=O)c1cc(C(F)(F)F)cc(C(F)(F)F)c1)CC2 was read as FBPA coupling cs inactive, GoLoco inh red inactive, Sfp PPTase inh inactive and ALDH1A1 block inactive.
Screening COc1ccc(C(C)=O)cc1COC(=O)c1c(C)nn(-c2ccccc2)c1C returned FBPA coupling cs inactive and Sfp PPTase inh inactive.

Screening data deposited in PubChem by National Center for Advancing Translational Sciences (NCATS).
